Assay [1] can be described thus: qHTS Assay for Lipid Storage Modulators (AID 1519; calls by dose curve; for activity change, negative = inhibition: % is set by controls: 0 for no effect and ±100 for the full control effect). Conditions: Drosophila S3 cells, BODIPY lipid droplet/cell ratio, laser cytometry, cells loaded with oleic acid. Summed up: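 Cells seeded at 5,000 per well were treated with compounds over a concentration series and loaded with oleic acid (400 uM, as added). Lipid droplet fluorescence (488 nm excitation, 500-530 nm channel) was read by laser-scanning cytometry and normalized to 20 uM Triacsin C.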

For assay [2], the target named is Alpha-galactosidase A (Homo sapiens) (UniProt P06280). In words: Counterscreen for Glucocerebrosidase Inhibitors: qHTS Assay for Human alpha-Galactosidase at pH 4.5 (AID 992). Note: 0% is about no effect. Summed up: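 Concentration-response curves (0.7 nM to 77 uM final) were modeled with the Hill equation to give AC50. Reactions: 2 nM enzyme, 80 uM fluorogenic alpha-galactoside, pH 4.5 citric acid buffer, 20 min, room temperature.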
Alpha-galactosidase A (Homo sapiens), sequence (P06280 whole entry, looked up): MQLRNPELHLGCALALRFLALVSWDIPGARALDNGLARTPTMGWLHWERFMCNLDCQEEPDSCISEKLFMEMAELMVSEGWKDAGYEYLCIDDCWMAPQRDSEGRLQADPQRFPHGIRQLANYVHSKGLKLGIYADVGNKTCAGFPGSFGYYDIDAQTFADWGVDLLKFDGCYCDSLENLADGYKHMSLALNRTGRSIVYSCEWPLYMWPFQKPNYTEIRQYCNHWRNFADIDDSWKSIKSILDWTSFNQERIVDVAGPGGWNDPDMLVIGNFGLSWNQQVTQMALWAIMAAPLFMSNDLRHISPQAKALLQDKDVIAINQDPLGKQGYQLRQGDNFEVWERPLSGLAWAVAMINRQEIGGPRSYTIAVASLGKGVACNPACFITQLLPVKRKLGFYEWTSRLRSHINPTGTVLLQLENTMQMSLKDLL
(A counterscreen serves to expose hits that act by an unwanted route or on another target.)

Assay [3] addresses alpha-glucosidase (Oryza sativa, rice) (UniProt Q653V4). In words: Counterscreen for Glucocerebrosidase Inhibitors: qHTS Assay for Rice alpha-Glucosidase at pH 5.0 (AID 997).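 Note: 0% = full activity with enzyme and -100% = basal without enzyme.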 In short, it runs like this: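 Rice alpha-glucosidase (4 nM final) with 400 uM 4-methylumbelliferyl-alpha-D-glucopyranoside in citrate buffer pH 5.0, 20 min at room temperature, stopped at pH 10; fluorescence 365/440 nm, compounds 0.7 nM–77 uM, AC50 from Hill fits.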

Assay [4] is described as follows: Cell Viability - LYMP2-025 (AID 976).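 Note: plate controls were DMSO only for no effect and tetraoctylammonium bromide control for full effect.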 Summed up:
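Human lymphoblastoid LYMP2-025 cells (2500/well) were pre-incubated 5 hr at 37 C, then treated with compounds for 24 hr at 37 C in complete medium. Viability was read as intracellular ATP by CellTiter-Glo luminescence; AC50 from Hill fits.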

The nature of assay [5]: Cell Viability - LYMP2-007 (AID 979).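 Note: cells exposed to compound for 24 h before reading; 0% = DMSO only and the negative end = 92 µM tetraoctylammonium bromide; nearly all actives have a fitted effect of over 60% in size.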 In short, it runs like this: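 Human lymphoblastoid cells (2500/well) were plated in complete medium, incubated 5 hr at 37 C, then exposed to compounds for 24 hr at 37 C. Intracellular ATP was read by CellTiter-Glo luminescence after 30 min at room temperature; AC50 from Hill fits.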
The nature of assay [6]: Cell Viability - LYMP2-008 (AID 980). Note: % is set by controls: 0 for no effect and ±100 for the full control effect; nearly all actives have a fitted effect of over 60% in size. Summed up:
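Human lymphoblastoid cells (2500/well) were plated, held 5 hr at 37 C, then exposed to compounds for 24 hr at 37 C in complete medium. Intracellular ATP was read by CellTiter-Glo luminescence; AC50 from Hill-fitted concentration-response.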

Assay [7] is described as follows: Cell Viability - LYMP2-016 (AID 984). Note: % is set by controls: 0 for no effect and ±100 for the full control effect; nearly all actives have a fitted effect of over 55% in size. Summed up:
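Cells were seeded at 2500 per well and rested 5 hr before a 24 hr compound exposure at 37 C. Viability was then gauged as cellular ATP by luciferase luminescence, with AC50 values fitted to the Hill equation.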

The nature of assay [8]: Cell Viability - LYMP1-002 - Assay at 24 hr (AID 993). Note: % is set by controls: 0 for no effect and ±100 for the full control effect. In short, it runs like this:
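Human lymphoblastoid LYMP1-002 cells, 2500/well in complete medium, were treated with compounds for 24 h at 37 C; intracellular ATP was read by CellTiter-Glo luminescence. AC50 values came from Hill-equation fits of qHTS concentration-response data.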

Assay [9] can be described thus: Cell Viability - LYMP2-002 (AID 977).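 Note: compound exposure lasted 24 h at 37 °C; plate controls were DMSO only for no effect and 92 µM tetraoctylammonium bromide for full effect.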 In short, it runs like this: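 Human lymphoblastoid LYMP2-002 cells, 2500 per well, exposed to compounds for 24 h at 37 C in complete medium; viability read as intracellular ATP by CellTiter-Glo luminescence, AC50 from Hill fits.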
The nature of assay [10]: Cell Viability - LYMP2-006 (AID 978). Note: % is set by controls: 0 for no effect and ±100 for the full control effect; nearly all actives have a fitted effect of over 60% in size. In short, it runs like this:
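Cells are seeded at 2500 per well and rested 5 hr at 37 C. Compounds are added across a concentration series for 24 hr at 37 C, after which ATP is quantified by luciferase luminescence.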

A short description of assay [11]: Cell Viability - LYMP2-010 (AID 981). Note: % is set by controls: 0 for no effect and ±100 for the full control effect; nearly all actives have a fitted effect of over 55% in size. Summed up: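 Human lymphoblastoid LYMP2-010 cells (2500/well) were preincubated 5 hr at 37 C, then exposed to compounds for 24 hr at 37 C in complete medium. Intracellular ATP was measured by CellTiter-Glo luminescence after 30 min at room temperature; AC50 from Hill-fitted concentration-response.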
Assay [12] is described as follows: Cell Viability - LYMP2-012 (AID 982).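 Note: cellular ATP by luciferase luminescence where a drop means cytotoxicity; cells exposed to compound for one day before reading; 0% = DMSO only and full loss = 92 µM tetraoctylammonium bromide; nearly all actives have a fitted effect of over 55% in size.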
Assay [13] in a line: Cell Viability - LYMP2-014 (AID 983).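 Note: plate controls were DMSO only for no effect and 92 µM tetraoctylammonium bromide for full effect; nearly all actives have a fitted effect of over 50% in size.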 Summed up:
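Human lymphoblastoid cells (2500/well) were pre-incubated 5 hr at 37 C, then exposed to compounds in complete medium for 24 hr at 37 C. Intracellular ATP was read by CellTiter-Glo luminescence after 30 min at room temperature; AC50 from Hill fits.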

The nature of assay [14]: Cell Viability - LYMP2-018 (AID 985).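 Note: plate controls were DMSO only for no effect and tetraoctylammonium bromide at 92 µM for full effect; nearly all actives have a fitted effect of over 50% in size.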 Summed up:
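Human lymphoblastoid cells (2500/well) were pre-incubated 5 hr at 37 C, then exposed to compounds for 24 hr at 37 C in complete medium. Viability was read as intracellular ATP by CellTiter-Glo luminescence; AC50 values came from Hill-equation fits.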

A short description of assay [15]: Cell Viability - LYMP2-020 (AID 986).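 Note: plate controls were DMSO only for no effect and tetraoctylammonium bromide at 92 µM for full effect; nearly all actives have a fitted effect of over 55% in size.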 In short, it runs like this:
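Human lymphoblastoid cells, 2500/well, were pre-incubated 5 hr at 37 C, then exposed to compounds for 24 hr at 37 C in complete medium. Intracellular ATP was read by CellTiter-Glo luminescence, and AC50 was derived by Hill fitting of concentration-response data.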

The nature of assay [16]: Cell Viability - LYMP2-022 (AID 987). Summed up: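 Human lymphoblastoid cells, 2500/well, preincubated 5 hr at 37 C, then exposed to compounds over a concentration range for 24 hr at 37 C in complete medium. Viability read as intracellular ATP by CellTiter-Glo luminescence after 30 min at room temperature; AC50 from Hill fits.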
Assay [17] can be described thus: Cell Viability - LYMP2-024 (AID 988).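 Note: plate controls were DMSO only for no effect and 92 µM tetraoctylammonium bromide for full effect; nearly all actives have a fitted effect of over 60% in size.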 Summed up: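 Human lymphoblastoid cells (2500/well) in complete medium were preincubated 5 hr at 37 C, then exposed to compounds for 24 hr at 37 C. Intracellular ATP was read by CellTiter-Glo luminescence; AC50 from Hill-equation fits of concentration-response data.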
Assay [18] is described as follows: Cell Viability - LYMP2-026 (AID 989). Note: % is set by controls: 0 for no effect and ±100 for the full control effect; nearly all actives have a fitted effect of over 50% in size. In short, it runs like this: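 Human lymphoblastoid cells (2500/well) in complete medium were preincubated 5 hr at 37 C, then exposed to compounds for 24 hr at 37 C. Cellular ATP was read by CellTiter-Glo luminescence; AC50 from Hill-equation fits of concentration-response data.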
The nature of assay [19]: Cell Viability - LYMP1-002 - Assay at 40 hr (AID 994). In short, it runs like this:
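Human lymphoblastoid cells, 2500/well in complete medium, were preincubated 5 hr at 37 C, then exposed to compounds for 40 hr at 37 C. Intracellular ATP was read by CellTiter-Glo luminescence after 30 min at room temperature; AC50 from Hill-equation fits.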

The mark [20] stands for this setting: measured here: cell count channel max response.
The mark [21] stands for this setting: measured here: lipid channel max response.

Where “and” joins values, the source holds several entries; their conditions need not be identical. Equal values may be shown once. Inconclusive results are not listed. Calls of active or inactive are those of the source. Unless noted, calls come from the whole dose curve; as a rule, active = well fitted curve in the direction sought with a large enough effect; inconclusive = small, poorly fitted or top-dose-only effect, or another doubt; inactive = no such curve, though single readings can be large; an effect the other way counts as inactive or inconclusive.

On to `COc1cc(C(O)CO)ccc1OS(=O)(=O)O` (stereo not drawn), for which the activity change, negative = inhibition in [1] (at 57.5 µM (top of the series)) is 0.915% (inactive). In addition, the max response is -36.7% in assay [1] (setting [20]) and -37% in [1] (setting [21]).
The like results for `CCCCCCCCCCCCCCCCCCNC(=O)OCC(COP(=O)([O-])OCC[n+]1ccsc1)OC` (stereo not drawn) were, in that order, 0.643% (inactive), -16.2% and -15%.
For the molecule `O=c1[nH]c2cc([N+](=O)[O-])c([N+](=O)[O-])cc2[nH]c1=O`, the molecule was called inactive in assay [2] and in assay [3]. For the same molecule, the activity change, negative = inhibition in assay [1] (at 57.5 µM (top of the series)) was 3.97% (inactive). Further, the max response in assay [1] (setting [20]) is -1.11%; in assay [1] (setting [21]), 2.64%.
Turning to `COc1cc2nc(N3CCN(C(=O)OCc4ccccc4)C(C(=O)NC(C)(C)C)C3)nc(N)c2cc1OC` (stereo not drawn), in assay [1] (at 57.5 µM (top of the series)), the activity change, negative = inhibition is 1.16% (inactive). Further, the values for the max response in assay [1] (setting [20]) and in [1] (setting [21]) were 38.8% and 39.8%, respectively.
On to `COc1cc(NC(C)CCCN)c2ncccc2c1` (stereo not drawn), for which the activity change, negative = inhibition in [1] (at 57.5 µM (top of the series)) is 7.1% (inactive). For the same molecule, the max response was 14.8% in [1] (setting [20]) and 28.1% in assay [1] (setting [21]).
As for `CCCSc1ccc2nc(NC(=O)OC)[nH]c2c1`, the activity change, negative = inhibition in assay [1] (at 25.7 µM (top of the series)) is -1.88% (inactive); in assay [1] (at 57.5 µM (top of the series)), 9.19% (inactive). Besides, the max response in [1] (setting [20]) was -8.08% and -12.8%; in assay [1] (setting [21]), -10.3% and -11.2%.
Regarding `O=C(/C=C/c1ccc(O)c(O)c1)OCCc1ccccc1`, the activity change, negative = inhibition in assay [1] (at 57.5 µM (top of the series)) is -2.35% (inactive) and -20.7% (inactive). Also, the max response was -15.3% and -76.7% in [1] (setting [20]); -17.2% and -81.3% in [1] (setting [21]).
With `Oc1ccccc1O`, the Potency entry in assay [4], in assay [5], in [6], in assay [7] and in assay [8] was “inactive” throughout. The result in assay [2] and in assay [3] was inactive. The activity change, negative = inhibition in assay [1] (at 57.5 µM (top of the series)) was -4.75% (inactive). In addition, the max response in [1] (setting [20]) was -20.2%; in assay [1] (setting [21]) it was -25.6%.
As for `CC1CN(S(=O)(=O)c2cccc3cnccc23)CCN1` (stereo not drawn), in [1] (at 57.5 µM (top of the series)), the activity change, negative = inhibition is 1.97% (inactive). Further, the results for the max response in [1] (setting [20]) and in [1] (setting [21]) were 5.7% and 7.5%, respectively.
In the case of `O=C(O)CCCC[C@@H]1CCSS1`, the activity change, negative = inhibition in assay [1] (at 57.5 µM (top of the series)) is -3.03% (inactive). For the same molecule, the max response was -26.8% in assay [1] (setting [20]) and -29% in assay [1] (setting [21]).
For `O=C(OCc1ccccc1)c1ccccc1`, in that order: 9.34% (inactive), -2.84% and 6.88%.
For the molecule `NC(CCCP(=O)(O)O)C(=O)O` (stereo not drawn), the activity change, negative = inhibition in assay [1] (at 57.5 µM (top of the series)) is 0.0706% (inactive). The max response in [1] (setting [20]) was -11.8%; in assay [1] (setting [21]), -9.55%.
Take `S=c1[nH]c2ccccc2s1`: the Potency result in [4], in [9], in assay [10], in assay [5], in [6] and in assay [11] was “inactive” each time. The Potency entry in assay [12], in [13], in assay [7], in [14], in assay [15] and in assay [16] was “inactive” each time. Besides, the Potency result in assay [17], in [18], in assay [8] and in assay [19] was “inactive” throughout. The activity change, negative = inhibition in assay [1] (at 57.5 µM (top of the series)) is 12% (inactive). Besides, the max response worked out at 14.4% in assay [1] (setting [20]) and 29.5% in assay [1] (setting [21]).
Regarding `CCCCCCCCCCCCCCCC(=O)NCC(COP(=O)([O-])OCC[N+](C)(C)C)OCC` (stereo not drawn), the activity change, negative = inhibition in assay [1] (at 57.5 µM (top of the series)) was -0.558% (inactive). The max response in [1] (setting [20]) was -22.8%; in assay [1] (setting [21]), -25%.
As to `Fc1cccc(/C=N/N=C/c2cccc(F)c2)c1`, the activity change, negative = inhibition in assay [1] (at 57.5 µM (top of the series)) is 2.18% (inactive). Besides, the max response is -17.3% in assay [1] (setting [20]) and -14.5% in [1] (setting [21]).
On to `Cc1ccccc1CNc1ncnc2c1ncn2C1OC(CO)C(O)C1O` (stereo not drawn), for which the activity change, negative = inhibition in assay [1] (at 57.5 µM (top of the series)) was 0.209% (inactive). Further, the values for the max response in assay [1] (setting [20]) and in [1] (setting [21]) were -22.5% and -21.9%, respectively.
For `C=C/C(C)=C/[C@@]1(C)SC(=O)C(C)=C1O`, in that order: 0.111% (inactive), 30.8% and 34%.
For `CC(C(=O)O)c1ccc(C(=O)c2cccs2)cc1` (stereo not drawn), in that order: 15.6% (inactive), 8.76% and 31%.
For the molecule `Oc1c(Br)cc(Br)c2cccnc12`, in [1] (at 57.5 µM (top of the series)), the activity change, negative = inhibition is 1.03% (inactive). The values for the max response in [1] (setting [20]) and in assay [1] (setting [21]) were 0.383% and 3.22%, respectively.

These data come from PubChem BioAssay (NCATS).
